Results published in the supplement of paper PMC9262897, “Low-cost anti-mycobacterial drug discovery using engineered E. coli” (Nature Communications, 2022).
Counter-ions that a name gives are not always drawn. ± gives the standard deviation of the averaged measurements.

What was measured:
Assay in all cases: growth (OD600 after 10 h); higher = more growth (less inhibition)
[1] = tested on: E. coli TESEC Alr+ wild-type control; details: compound 0.1 mM; raw OD600 reference: median of DMSO wells 0.241, cell-free background 0.041
Procedure: (§1)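 TESEC Mtb Alr E. coli, or the Alr+ wild-type control, in 384-well plates with Prestwick library compounds at 0.1 mM and 1% DMSO, across arabinose induction levels of 1E3 to 1E7 nM. Growth is read as OD600 after 10 h at 37 °C in triplicate biological replicates.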

E. coli TESEC Mtb Alr [2] = details: compound 0.1 mM
Procedure: as §1

E. coli TESEC Mtb Asd = details: compound 0.1 mM
Procedure: (§2)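 TESEC E. coli strains in which the native enzyme is deleted and replaced by arabinose-inducible Mtb Asd, DapB, CysH or TrpD, each grown in its selective medium. Strains were screened against the Prestwick library at 0.1 mM and 1% DMSO in 384-well format at low and high arabinose induction. Growth is read as OD600 after 10 h in triplicate.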

E. coli TESEC Mtb DapB = details: compound 0.1 mM
Procedure: as §2

[3] = tested on: E. coli TESEC Alr+ wild-type control; details: compound 0.1 mM; raw OD600 reference: median of DMSO wells 0.49, cell-free background 0.052
Procedure: (§3)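 TESEC Mtb Alr E. coli (ΔaraC ΔtolC ΔentC Δalr ΔdadX, arabinose-inducible Mtb Alr) or the Alr+ wild-type control strain, grown in defined M9-fructose medium without D-alanine in 96-well plates with Prestwick library compounds at 0.1 mM and 1% DMSO. Low Alr induction is 0.1 µM arabinose and high induction is 10 mM arabinose.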

E. coli TESEC Mtb Alr [4] = details: compound 0.1 mM; remark: listed apart in the source
Procedure: as §3

[5] = arabinose 1000 nM, raw OD600 reference: median of DMSO wells 0.294, cell-free background 0.041
[6] = arabinose 10000 nM, raw OD600 reference: median of DMSO wells 0.264, cell-free background 0.041
[7] = arabinose 100000 nM, raw OD600 reference: median of DMSO wells 0.201, cell-free background 0.041
[8] = arabinose 1000000 nM, raw OD600 reference: median of DMSO wells 0.193, cell-free background 0.041
[9] = arabinose 10000000 nM, raw OD600 reference: median of DMSO wells 0.146, cell-free background 0.041
[10] = arabinose induction (level): High, raw OD600 reference: median of DMSO wells 0.331, cell-free background 0.041
[11] = arabinose induction (level): Low, raw OD600 reference: median of DMSO wells 0.417, cell-free background 0.041
[12] = arabinose induction (level): High, raw OD600 reference: median of DMSO wells […], cell-free background 0.041
[13] = arabinose induction (level): Low, raw OD600 reference: median of DMSO wells 0.227, cell-free background 0.041
[14] = arabinose 100 nM, raw OD600 reference: median of DMSO wells 0.413, cell-free background 0.052
[15] = arabinose 10000000 nM, raw OD600 reference: median of DMSO wells […], cell-free background 0.052

| SMILES | growth [1] | growth (E. coli TESEC Mtb Alr [2]; [5]) | growth (E. coli TESEC Mtb Alr [2]; [6]) | growth (E. coli TESEC Mtb Alr [2]; [7]) | growth (E. coli TESEC Mtb Alr [2]; [8]) | growth (E. coli TESEC Mtb Alr [2]; [9]) | growth (E. coli TESEC Mtb Asd; [10]) | growth (E. coli TESEC Mtb Asd; [11]) | growth (E. coli TESEC Mtb DapB; [12]) | growth (E. coli TESEC Mtb DapB; [13]) | growth [3] | growth (E. coli TESEC Mtb Alr [4]; [14]) | growth (E. coli TESEC Mtb Alr [4]; [15]) |
| --- | --- | --- | --- | --- | --- | --- | --- | --- | --- | --- | --- | --- | --- |
| C=C(NC(=O)C(=C)NC(=O)c1csc(C2=N[C@@H]3c4csc(n4)[C@H]4NC(=O)c5csc(n5)[C@H]([C@](C)(O)[C@@H](C)O)NC(=O)[C@H]5CSC(=N5)/C(=C/C)NC(=O)[C@H]([C@@H](C)O)NC(=O)c5csc(n5)[C@]3(CC2)NC(=O)[C@H](C)NC(=O)C(=C)NC(=O)[C@H](C)NC(=O)[C@H]([C@@H](C)CC)N[C@@H]2C=Cc3c([C@H](C)O)cc(nc3[C@H]2O)C(=O)O[C@@H]4C)n1)C(N)=O [Thiostrepton] | 0.297 ± 0.021 | 0.327 ± 0.004 | 0.298 ± 0.013 | 0.397 ± 0.0046 | 0.185 ± 0.0083 | 0.229 ± 0.02 | 0.295 ± 0.053 | 0.299 ± 0.091 | 0.164 ± 0.047 | 0.194 ± 0.058 | 0.603 ± 0.094 | 0.415 ± 0.019 | 0.316 ± 0.032 |
| CC(=O)OC[C@H]1O[C@@H]([S-])[C@H](OC(C)=O)[C@@H](OC(C)=O)[C@@H]1OC(C)=O.CCP(CC)CC.[Au+] [Auranofin] | 0.0481 ± 0.0033 | 0.04847 ± 0.00021 | 0.0451 ± 0.00026 | 0.0634 ± 0.012 | 0.0436 ± 0.00056 | 0.0467 ± 0.00053 | 0.0525 ± 0.0026 | 0.0514 ± 0.0016 | 0.0674 ± 0.019 | 0.111 ± 0.019 | 0.059 ± 0.00026 | 0.0775 ± 0.008 | 0.056 ± 0.00069 |
| NCCc1ccc(O)c(O)c1 [Dopamine hydrochloride] | 0.1987 ± 0.0012 | 0.27 ± 0.012 | 0.274 ± 0.0041 | 0.201 ± 0.021 | 0.197 ± 0.022 | 0.144 ± 0.009 | 0.335 ± 0.051 | 0.281 ± 0.036 | 0.174 ± 0.0035 | 0.202 ± 0.032 | 0.624 ± 0.051 | 0.4196 ± 0.0037 | 0.333 ± 0.0035 |
| CN1[C@@H]2CC[C@H]1C[C@@H](OC(c1ccccc1)c1ccccc1)C2 [Benztropine mesylate] | 0.1702 ± 0.0017 | 0.219 ± 0.0061 | 0.289 ± 0.037 | 0.165 ± 0.0036 | 0.133 ± 0.0073 | 0.166 ± 0.0023 | 0.137 ± 0.018 | 0.253 ± 0.076 | 0.166 ± 0.0063 | 0.201 ± 0.011 | 0.487 ± 0.029 | 0.4104 ± 0.0035 | 0.288 ± 0.0043 |
| C[N+](C)(C)CCOC(N)=O [Carbachol] | 0.251 ± 0.0053 | 0.309 ± 0.014 | 0.284 ± 0.02 | 0.177 ± 0.0065 | 0.186 ± 0.006 | 0.164 ± 0.0027 | 0.475 ± 0.0086 | 0.438 ± 0.051 | 0.194 ± 0.0084 | 0.26 ± 0.028 | 0.492 ± 0.011 | 0.409 ± 0.023 | 0.364 ± 0.014 |
| CCOC(=O)c1ccc(N)cc1 [Benzocaine] | 0.249 ± 0.0072 | 0.324 ± 0.02 | 0.263 ± 0.0073 | 0.213 ± 0.011 | 0.182 ± 0.0029 | 0.1551 ± 0.0012 | 0.469 ± 0.013 | 0.453 ± 0.027 | 0.212 ± 0.013 | 0.24 ± 0.034 | 0.432 ± 0.0086 | 0.4093 ± 0.00068 | 0.323 ± 0.018 |
| CN1CCN(C(c2ccccc2)c2ccc(Cl)cc2)CC1 (centres undefined) [Chlorcyclizine hydrochloride] | 0.179 ± 0.0072 | 0.215 ± 0.021 | 0.174 ± 0.021 | 0.178 ± 0.0045 | 0.07137 ± 0.00015 | 0.1236 ± 0.00055 | 0.149 ± 0.0065 | 0.221 ± 0.0041 | 0.205 ± 0.014 | 0.261 ± 0.032 | 0.4416 ± 0.0038 | 0.4163 ± 0.0041 | 0.222 ± 0.033 |
| c1ccc2[nH]c(-c3cscn3)nc2c1 [Tiabendazole] | 0.222 ± 0.014 | 0.275 ± 0.0031 | 0.253 ± 0.011 | 0.203 ± 0.021 | 0.188 ± 0.0046 | 0.15 ± 0.011 | 0.278 ± 0.085 | 0.326 ± 0.1 | 0.186 ± 0.003 | 0.192 ± 0.023 | 0.572 ± 0.075 | 0.408 ± 0.011 | 0.316 ± 0.015 |
